Screening data: PubChem BioAssay, National Center for Advancing Translational Sciences (NCATS)
JMJD2A Tudor – qHTS Assay for Inhibitors of JMJD2A-Tudor Domain. Lysine-specific demethylase 4A (Homo sapiens), O75164. AlphaScreen JMJD2A-Tudor / H3K4me3 peptide binding. Potency, µM (series often up to 114 µM), for inactives: at the highest dose activity change, negative = inhibition, usual class: inhibitors. 390,000 tested, 4.4% active; also: potency is read from the fitted curve at half-maximal effect; % is scaled to controls: 0 for no effect and ±100 for the full control effect; nearly all actives have a fitted effect of over 50% in size
G9a block – qHTS Assay for Inhibitors of Histone Lysine Methyltransferase G9a; Potency, µM (series often up to 102 µM), for inactives: at the highest dose activity, negative = inhibition, usual class: inhibitors; Histone-lysine N-methyltransferase EHMT2 (Homo sapiens), Q96KQ7; AID 504332, 2011; G9a H3K9 monomethylation, AlphaScreen, 2 h; 350,000 tested, 8.8% active; also: potency is read from the fitted curve at half-maximal effect; % is scaled to controls: 0 for no effect and ±100 for the full control effect; nearly all actives have a fitted effect of over 75% in size
Target sequence (Q96KQ7 913-1193 limits assumed): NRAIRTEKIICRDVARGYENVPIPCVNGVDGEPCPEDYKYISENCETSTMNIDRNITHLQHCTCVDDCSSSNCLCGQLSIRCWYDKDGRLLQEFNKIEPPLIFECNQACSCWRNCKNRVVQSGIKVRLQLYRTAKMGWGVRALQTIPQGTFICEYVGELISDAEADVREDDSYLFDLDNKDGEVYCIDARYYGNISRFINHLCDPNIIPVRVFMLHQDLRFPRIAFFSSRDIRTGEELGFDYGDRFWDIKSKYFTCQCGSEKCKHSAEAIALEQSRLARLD
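Chemiluminescent proximity detection of H3K9 monomethylation, read after 10 min bead incubation in the dark. Reaction: 20 nM G9a, 500 nM biotin-H3K9 peptide, 20 uM SAM cofactor, 2 h, room temperature, following 15 min enzyme-compound preincubation.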
BAZ2B inh – qHTS Assay for Inhibitors of BAZ2B | Bromodomain adjacent to zinc finger domain protein 2B (Homo sapiens), Q9UIF8 | AlphaScreen BAZ2B-H3K14Ac peptide displacement | Potency, µM (titrated, usually from 114 µM), without a hit: top-dose activity change, negative = inhibition, usual class: inhibitors | 360,000 tested, 4.4% active; also: potency is read from the fitted curve at half-maximal effect; % is scaled to controls: 0 for no effect and ±100 for the full control effect; nearly all actives have a fitted effect of over 60% in size
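Inhibition is scored as reduced AlphaScreen emission. The BAZ2B/b-H3(5-23)K14Ac complex (50 nM each) in PBS pH 7.4, 0.01% Tween-20 meets compound (up to 110 uM) for 30 min at RT before bead addition.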
CtBP-E1A blk – qHTS Assay for Inhibitors of the CtBP/E1A Interaction; CtBP / adenovirus E1A interaction (AlphaScreen); AID 651724, 2012; AlphaScreen GST-E1A/His-CtBP binding, 1536-well; active compounds read low; 340,000 tested, 0.49% active; activity change, % (concentration not given with the values); in the data active = activity change below about -65%; inconclusive = mostly about -30% to -63%; also: % is scaled to controls: 0 for no effect and ±100 for the full control effect
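AlphaScreen with 125 nM GST-E1A and 125 nM His-CtBP (5X stocks) in Tris pH 8.0, 300 mM NaCl, BSA, Tween 20, TCEP. Compounds preincubated 2 h at 37 deg C, then glutathione donor/nickel acceptor beads added for 1 h at 37 deg C in dark.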
Six1-Eya2 blk – qHTS Assay for Inhibitors of the Six1/Eya2 Interaction; AlphaScreen GST-Six1/His-Eya2 binding, biochemical; active compounds read low; activity change, % (no concentration beside the values); 360,000 tested, 0.56% active; AID 651725, 2012; in the data active = activity change below about -65%; inconclusive = mostly about -30% to -63%; also: % is scaled to controls: 0 for no effect and ±100 for the full control effect
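Compounds are tested against tagged Six1 and Eya2 proteins bridged by glutathione donor and nickel acceptor beads; after a one-hour incubation at 37 °C without light, AlphaScreen emission is recorded.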
HP1b binding inh – HTS for Inhibitors of HP1-beta Chromodomain Interactions with Methylated Histone Tails; 390,000 tested, 0.56% active; AlphaScreen HP1-beta / biotin-H3K9me3 peptide binding; Potency, µM (titrated, usually from 114 µM), for the others: at the highest dose activity change, negative = inhibition, most hits filed as inhibitors; Chromobox protein homolog 1 (Homo sapiens), P83916; also: potency is read from the fitted curve at half-maximal effect; nearly all actives have a fitted effect of over 70% in size
Target sequence (P83916 whole entry, looked up): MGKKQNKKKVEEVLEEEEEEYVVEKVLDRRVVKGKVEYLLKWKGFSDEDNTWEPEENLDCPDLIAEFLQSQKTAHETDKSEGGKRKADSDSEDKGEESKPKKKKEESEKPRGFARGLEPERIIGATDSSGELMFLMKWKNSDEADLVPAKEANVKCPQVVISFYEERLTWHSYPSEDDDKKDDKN
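AlphaScreen: HP1-beta (50 nM) preformed 30 min with biotin-H3(1-18)K9me3 peptide (50 nM) in PBS pH 7.4, 0.01% Tween-20. Compound added for 30 min at RT, then streptavidin donor/nickel chelate acceptor beads (10 ug/mL) for 30 min.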
Active calls of the source: *; ! = a repeat was not active; [ ] = another dose, or the depositor's remark. Only some compounds are listed: those with a hit (about 10% of all), similar ones and a draw of the others. Unless noted, calls follow the shape of the dose curve; as a rule, active = well fitted inhibition curve with a large enough effect; inconclusive = small, poorly fitted or top-dose-only effect; inactive = no such curve, though single readings can be large or run the other way.

O=C(O)c1cccc(N2C(=O)C3C4C=CC(C4=C(c4ccccc4)c4ccccc4)C3C2=O)c1 (centres undefined) was read as JMJD2A Tudor -2%[11.4 µM], G9a block 28µM*, BAZ2B inh 56µM*, Six1-Eya2 blk 3 and HP1b binding inh -25%.
For COc1ccccc1NC(=O)CN1CCN(C2c3ccccc3-c3ccccc32)CC1 the results were JMJD2A Tudor -30%, BAZ2B inh -37%, CtBP-E1A blk -19, Six1-Eya2 blk -10 and HP1b binding inh -7%.
S=C(Nc1ccc2c(c1)OCO2)Nc1ccc2c(c1)OCO2 was read as JMJD2A Tudor -21%, G9a block inconclusive, BAZ2B inh inconclusive, CtBP-E1A blk 1, Six1-Eya2 blk -11 and HP1b binding inh inconclusive.
Nn1cc(-c2ccccc2)nc1SCC(=O)N1CCN(S(=O)(=O)c2ccccc2)CC1 was read as JMJD2A Tudor -21%, G9a block 25µM*, BAZ2B inh inconclusive, CtBP-E1A blk 5, Six1-Eya2 blk -2 and HP1b binding inh 9%.
For O=C(CSc1nnc(-c2ccncc2)o1)Nc1nncs1 the results were JMJD2A Tudor 32µM*, G9a block 15%, BAZ2B inh -22%, CtBP-E1A blk -2, Six1-Eya2 blk -22 and HP1b binding inh 18%.
`C#CCOCCOCCOCCNc1nc(N2CCN(C(=O)CCCCCCCCCCNC(=O)[C@H](CCCCN)n3cc(C)nn3)CC2)nc(N2CCN(C(=O)CCCCCCCCCCNC(=O)[C@@H]([C@H](C)CC)n3cc(CCCCCN)nn3)CC2)n1` gave G9a block 7%[2.33 µM] and BAZ2B inh 56µM*.
CC(=O)Nc1ccc2c(c1)N(S(=O)(=O)c1cccs1)CCC2 was read as JMJD2A Tudor -10%, G9a block 8%, BAZ2B inh 3%, CtBP-E1A blk 0, Six1-Eya2 blk -2 and HP1b binding inh 15%.
`O=C(O)c1ccc(Nc2nc3ccc(Cl)cc3[nH]2)cc1` gave JMJD2A Tudor inconclusive, G9a block 45µM*, BAZ2B inh inconclusive, CtBP-E1A blk -7, Six1-Eya2 blk -12 and HP1b binding inh 3%.
Screening Cc1ccc(-c2nc(CS(=O)(=O)CC(=O)NC(C)CCc3ccccc3)c(C)o2)cc1 (centres undefined) returned JMJD2A Tudor -22%, G9a block -11%[59 µM], BAZ2B inh -18% and HP1b binding inh 34%.
CCCN(CC(=O)Nc1ccccc1C)C(=O)/C=C/c1cccs1 was read as JMJD2A Tudor -7%, G9a block 35%[59 µM], BAZ2B inh 1%, CtBP-E1A blk 4, Six1-Eya2 blk 1 and HP1b binding inh 44%.
Screening O=C(COc1ccc(Br)cc1)Nc1ccccc1N1CCCC1 returned JMJD2A Tudor 1%, G9a block 45µM*, BAZ2B inh -19%, Six1-Eya2 blk -13 and HP1b binding inh 32%.
CCc1nnc(NC(=O)C2CC(=O)N(C3CCCC3)C2)s1 (centres undefined) was read as JMJD2A Tudor 2%, G9a block inconclusive, BAZ2B inh 8%, CtBP-E1A blk 1, Six1-Eya2 blk -4 and HP1b binding inh 13%.
For COc1cccc(NC(=O)CSC2=C(C#N)C(c3ccco3)C3=C(CCCC3=O)N2)c1 (centres undefined) the results were JMJD2A Tudor -30%, G9a block inconclusive, BAZ2B inh inconclusive, CtBP-E1A blk -5, Six1-Eya2 blk -17 and HP1b binding inh 4%.
O=C(O)/C=C/C(=O)NCc1ccccc1 was read as JMJD2A Tudor -8%, G9a block inconclusive, BAZ2B inh -3%, CtBP-E1A blk -4, Six1-Eya2 blk 2 and HP1b binding inh 49%.
COc1ccc(CCc2c[nH]c(=O)c3cncnc23)cc1OC was read as JMJD2A Tudor -31% and HP1b binding inh 1%.
CC(=O)Nc1cncc(-c2cccc(C(=O)N(C)C)c2)n1 was read as CtBP-E1A blk -4 and Six1-Eya2 blk -2.
Screening Cc1cccc(C)c1N1C(=O)c2ccccc2NC(=O)C1C(=O)NCCOc1ccccc1 (centres undefined) returned CtBP-E1A blk 2 and Six1-Eya2 blk 0.
COc1ccccc1N=Nc1ccc(O)c2ncccc12 was read as JMJD2A Tudor 45µM*, G9a block 45µM*, BAZ2B inh 20µM*, Six1-Eya2 blk -70* and HP1b binding inh 10µM*.
Cc1ccc(C2=C(O)C(=O)C(c3ccc(C)cc3)=C(O)C2=O)cc1 was read as JMJD2A Tudor 25µM*, CtBP-E1A blk 1, Six1-Eya2 blk -4 and HP1b binding inh -23%.
For CSCCC(NC(=O)/C(=C/c1ccco1)NC(=O)c1ccco1)C(=O)O (centres undefined) the results were JMJD2A Tudor 40µM*, CtBP-E1A blk -22, Six1-Eya2 blk -19 and HP1b binding inh 16%.
Screening NC(=O)C1CCN(C2CC(=O)N(Cc3ccc(N4CCCC4=O)cc3)C2=O)CC1 (centres undefined) returned JMJD2A Tudor inconclusive, G9a block 45µM*, BAZ2B inh -9%, CtBP-E1A blk 1, Six1-Eya2 blk -4 and HP1b binding inh 27%.
Cc1cccc(-c2ccc3c(c2)C2CC3CCN2)c1 (centres undefined) was read as JMJD2A Tudor -9%, CtBP-E1A blk -1, Six1-Eya2 blk 5 and HP1b binding inh 29%.
COc1ccc2[nH]c3c(=O)n(N)c(C)nc3c2c1 was read as JMJD2A Tudor 4%, G9a block -7%, BAZ2B inh -1%, CtBP-E1A blk -15, Six1-Eya2 blk -19 and HP1b binding inh 32%.
`O=C(O)Cc1c[nH]c2cccc(O)c12` gave JMJD2A Tudor 22µM*, G9a block -33%[12.7 µM], BAZ2B inh 35µM*, CtBP-E1A blk -4, Six1-Eya2 blk inconclusive and HP1b binding inh 35µM*.
COc1ccc(C(=O)Nc2ccc(C(=O)Nc3cccnc3)cc2)cc1 was read as JMJD2A Tudor -34%, G9a block 50µM*, BAZ2B inh -26%, CtBP-E1A blk -4, Six1-Eya2 blk 10 and HP1b binding inh inconclusive.
